Over roughly 1,700 compounds, “fraction of GFP-LC3-positive cells (≥5 vesicles/cell)” has its median near 0.058; the highest 2% begin near 0.59. Many of the other results were omitted from the sample, so the highest values are more common in it than they were.
Each compound was assayed on CbCln3 +/+ GFP-LC3 cerebellar neuronal cells (assay: fraction of GFP-LC3-positive cells (≥5 vesicles/cell); higher = more autophagosome accumulation).
Method in brief: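 By pin transfer, ~50 nL of compound in DMSO went in duplicate into 384-well plates holding 2 × 10^3 wild-type or mutant CbCln3 cerebellar cells per well that stably express GFP-LC3, followed by 24 h at 33 °C. The final 30 min included Hoechst 33342 and LysoTracker Red, and then came 3.2% PFA fixation and 10× imaging of three fields per well. Each value gives the fraction of cells above a vesicle threshold, averaged across duplicates, with CellProfiler counting GFP-LC3 vesicles and out-of-focus images left out. The threshold is 5 or more vesicles per cell.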

| Structure (SMILES) | fraction of GFP-LC3-positive cells |
| --- | --- |
| COc1ccc2cc1Oc1ccc(cc1)C[C@H]1c3cc(c(OC)cc3CCN1C)Oc1c(OC)c(OC)cc3c1[C@H](C2)N(C)CC3 [Tetrandrine] | 0.0783 |
| C=C(C)[C@@H]1CC[C@]2(C(=O)O)CC[C@]3(C)[C@H](CC[C@@H]4[C@@]5(C)CC[C@H](O)C(C)(C)[C@@H]5CC[C@]43C)[C@@H]12 [Betulinic acid] | 0.0563 |
| Cc1ccsc1/C=C/C1=NCCCN1C.O=C(O)C(O)C(O)C(=O)O [Morantel tartrate] | 0.0668 |
| CCN(CC)C(=S)SSC(=S)N(CC)CC [Disulfiram] | 0.687 |
| O=C(O)CCC(=O)c1ccc(-c2ccccc2)cc1 [Fenbufen] | 0.0751 |
| CC[C@]1(O)C[C@@H]2CN(CCc3c([nH]c4ccccc34)[C@@](C(=O)OC)(c3cc4c(cc3OC)N(C)[C@H]3[C@@](O)(C(=O)OC)[C@H](OC(C)=O)[C@]5(CC)C=CCN6CC[C@]43[C@@H]65)C2)C1.O=S(=O)(O)O [vinblastine] | 0.691 |
| CCCCCCCC/C=C\CCCCCCCC(=O)OC[C@@H](O)COP(=O)(O)O [Lysophosphatidic acid] | 0.0399 |
| CCCCCCCC/C=C\CCCCCCCC(=O)OC[C@@H](O)COP(=O)(O)O | 0.039 |
| COc1cc2nc(N3CCN(C(=O)c4ccco4)CC3)nc(N)c2cc1OC [prazocin] | 0.899 |
| COc1cc2nc(N3CCN(C(=O)c4ccco4)CC3)nc(N)c2cc1OC.Cl [Prazosin hydrochloride] | 0.156 |
| COc1cc2nc(N3CCN(C(=O)C4CCCO4)CC3)nc(N)c2cc1OC.Cl (centres undefined) [Terazosin hydrochloride] | 0.0471 |
| C[C@]12CC[C@@H]3c4ccc(O)cc4CC[C@H]3[C@@H]1CCC2=O [Estrone] | 0.0194 |
| CC(C)=CC[C@@H](O)C1=CC(=O)c2c(O)ccc(O)c2C1=O [Shikonin] | 0.7 |
| CC/C=C\C/C=C\C/C=C\C/C=C\C/C=C\CCCC(=O)O | 0.047 |
| CC/C=C\C/C=C\C/C=C\C/C=C\C/C=C\CCCC(=O)O [Eicosapentaenoic acid (20:5 n-3)] | 0.0669 |
| Clc1ccc(C(Cn2ccnc2)OCc2csc3c(Cl)cccc23)c(Cl)c1.O=[N+]([O-])O (centres undefined) [Sertaconazole nitrate] | 0.0474 |
| O=C(O)c1cc(N(Cc2ccccc2O)Cc2cc(O)ccc2O)ccc1O | 0.0412 |
| O=C(O)c1cc(N(Cc2ccccc2O)Cc2cc(O)ccc2O)ccc1O [Lavendustin A] | 0.0834 |
| CCCCNc1c(C(=O)OCC)c(C)nc2c1cnn2CC.Cl [Tracazolate hydrochloride] | 0.0505 |
